The source of these data is PubChem BioAssay (NCATS).

The subject of experiment [1] is CRL-7250. In words: Cytotoxic Profiling of Annotated Libraries Using Quantitative High-Throughput Screening (AID 1296008). Also: potency is read from the fitted curve at half-maximal effect. As to max response: % is scaled to controls: 0 for no effect and ±100 for the full control effect. The following applies: Five cell lines viability, CellTiter-Glo ATP luminescence, 48-72 h; max response: active compounds read low. An outline of the steps: (§1)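 Compounds were pin-transferred onto cells and incubated 48 or 72 hr at 37 degree Celsius, 95% humidity. CellTiter-Glo was added, plates sat 10 min at room temperature, then ATP-coupled luminescence was imaged as the viability read-out.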

In another experiment the test system is HEK293. The experiment is described as above. Particulars: Five cell lines viability, CellTiter-Glo ATP luminescence, 48-72 h; max response: active compounds read low. An outline of the steps:
as §1

Experiment [2] concerns HaCat. The description is as above. The following applies: Five cell lines viability, CellTiter-Glo ATP luminescence, 48-72 h; max response: active compounds read low. An outline of the steps: as §1
The next experiment has as its system KB-3-1. The description is as above. The following applies: Five cell lines viability, CellTiter-Glo ATP luminescence, 48-72 h; max response: active compounds read low. An outline of the steps: as §1
The subject of experiment [3] is NIH3T3. The description is as above. The following applies: Five cell lines viability, CellTiter-Glo ATP luminescence, 48-72 h; max response: active compounds read low. An outline of the steps:
as §1

The test system of experiment [4] is CRL-7250. In words: qHTS assay to identify novel small-molecules to repurpose for Merkel cell carcinoma treatment (AID 1296009). Particulars: MCC and control cell lines, CellTiter-Glo viability, 72 h; at 44.8 µM (top of the series) unless noted. An outline of the steps:
(§2)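 Luminescence from CellTiter-Glo, read 10 min after addition at room temperature, reported viability following a 72 hr, 37 degree celsius treatment with NPC or MIPE compounds in titration; values normalized to plate controls.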

Experiment [5] concerns NIH3T3. The description is as above. The following applies: MCC and control cell lines, CellTiter-Glo viability, 72 h; at 44.8 µM (top of the series) unless noted. An outline of the steps:
as §2

The subject of experiment [6] is HACAT. Described as above. Particulars: MCC and control cell lines, CellTiter-Glo viability, 72 h; at 44.8 µM (top of the series) unless noted. An outline of the steps:
as §2

Another experiment concerns HEK293T. The experiment is described as above. Particulars: MCC and control cell lines, CellTiter-Glo viability, 72 h; at 44.8 µM (top of the series) unless noted. An outline of the steps: as §2

Structures are written as SMILES. Results filed as inconclusive are left out. Unmarked numbers belong to inactive results. Calls of active or inactive are those of the source. Calls follow the shape of the dose curve; as a rule, active = well fitted inhibition curve with a large enough effect; inconclusive = small, poorly fitted or top-dose-only effect; inactive = flat fitted curve, though single readings scatter.
Also: nearly all actives have a fitted effect of over 60% in size.

In the case of `COC(=O)C12C(=O)C(C)(O)C(=O)C1(C)C(C)=CC1C34CCC(OC3=O)C(C)(CO)C4CCC12C` (configuration not stated), the result in the experiment with CRL-7250 [1], with KB-3-1 and in the experiment on NIH3T3 [3] was inactive. Also, the max response in the experiment on HEK293 was 4.01%; in the experiment on HaCat [2], 0.667%. Also, the outcome with CRL-7250 [4] and in the experiment with NIH3T3 [5] was “inactive [at 17.4 µM]” throughout.
Turning to `C[C@@H]1C(=O)O[C@H]2[C@H](O)[C@@]34[C@@H]5OC(=O)[C@@]3(O[C@@H]3OC(=O)[C@@H](O)[C@@]34[C@H](C(C)(C)C)[C@H]5O)[C@@]12O`, the max response in the experiment with CRL-7250 [1] was -6.45%; in the experiment with HEK293, -8.33%. In addition, the compound was classed as inactive with HaCat [2], in the experiment on KB-3-1 and in the experiment on NIH3T3 [3]. Further, the outcome in the experiment with HACAT [6] and with NIH3T3 [5] was “inactive [at 17.4 µM]” each time.
With `C[C@@](O)(COc1ccc(C#N)cc1)C(=O)Nc1ccc(C#N)c(C(F)(F)F)c1`, the max response in the experiment on CRL-7250 [1] is -2.54%; in the experiment with KB-3-1, 2.83%. Also, in the experiment with HEK293, the Potency is 14600 nM (active). Besides, the compound was classed as inactive in the experiment with HaCat [2], in the experiment on NIH3T3 [3], in the experiment on HACAT [6] and in the experiment on NIH3T3 [5].
`CN1CCCC1CCOC(c1cc2nccc(C(=O)O)c2[nH]1)c1ccccc1Cl` (configuration not stated): the compound was classed as inactive in the experiment on CRL-7250 [1], in the experiment with NIH3T3 [3], with CRL-7250 [4] and in the experiment on NIH3T3 [5]. The values for the max response in the experiment on HEK293, in the experiment with HaCat [2] and in the experiment on KB-3-1 were 1.78%, -3.9% and 7.27%, respectively.
As to `C=CC(C)(O)CC/C=C(\C)C(=O)O[C@H]1[C@H](O)[C@@H](CO)O[C@@H](OC(=O)[C@]23CCC(C)(C)CC2C2=CCC4[C@@]5(C)CC[C@H](O[C@@H]6O[C@H](CO[C@@H]7OC[C@H](O)[C@H](O)[C@H]7O[C@@H]7OC[C@@H](O)[C@H](O)[C@H]7O)[C@@H](O)[C@H](O)[C@H]6O)C(C)(C)C5CC[C@@]4(C)[C@]2(C)CC3)[C@@H]1OC1OC(C)C(O[C@@H]2OC[C@@H](O)[C@H](O[C@@H]3OC[C@@H](O)[C@H](O)[C@H]3O)[C@H]2O)C(O)C1O` (some centres not stated), the max response in the experiment on CRL-7250 [1] was -5.86%; in the experiment on HEK293 it was 0.313%; in the experiment with KB-3-1, -0.269%. In addition, the result with HaCat [2] and in the experiment on NIH3T3 [3] was inactive. The outcome with HACAT [6] and with NIH3T3 [5] was “inactive [at 9.27 µM]” in each case.
For `CN1C(=O)N(c2ccc(C#N)c(C(F)(F)F)c2)C(=O)[C@]1(CO)c1ccccc1`, the outcome in the experiment on CRL-7250 [1], with KB-3-1, with NIH3T3 [3], in the experiment on CRL-7250 [4] and in the experiment with NIH3T3 [5] was inactive. Further, the max response in the experiment on HEK293 was -8.53%; in the experiment on HaCat [2], 1.18%.
On to `COc1cc(C)[nH]c(=O)c1CNC(=O)c1c(C)n([C@H](C)C2CCOCC2)c2ccccc12`, for which the call in the experiment with CRL-7250 [1], in the experiment with HEK293, with KB-3-1, in the experiment on NIH3T3 [3], in the experiment on CRL-7250 [4] and in the experiment with HEK293T was inactive. Also, the call in the experiment on NIH3T3 [5] was inactive. Besides, in the experiment on HaCat [2], the max response is 4.27%.
As for `CN1C(=O)c2ccccc2NC(=O)C1Cc1ccccc1` (configuration not stated), the max response in the experiment with CRL-7250 [1] is 3.07%; in the experiment with HaCat [2], 2.89%; with KB-3-1 it was 3.82%; with NIH3T3 [3], -1.81%. Besides, the result in the experiment on HEK293 and in the experiment with HEK293T was inactive.
As to `C1=C2CCCN[C@H]2[C@@H]2C[C@H]1[C@H]1CCCCN1C2`, the compound was called inactive in the experiment on CRL-7250 [1], in the experiment with KB-3-1, with NIH3T3 [3], in the experiment on CRL-7250 [4] and in the experiment with NIH3T3 [5]. Further, the figures for the max response in the experiment with HEK293 and with HaCat [2] were -4.85% and -5.08%, respectively.
Turning to `CCN1C[C@]2(OC(=O)c3ccccc3NC(C)=O)CC[C@H](OC)[C@@]34[C@@H]2C[C@@H]([C@@H]13)[C@@]1(O)C[C@H](OC)[C@H]2C[C@@H]4[C@]1(O)[C@H]2OC`, the max response is -8.79% in the experiment on CRL-7250 [1], -11.1% in the experiment on HEK293 and 6.81% in the experiment on KB-3-1. The compound was called inactive in the experiment with HaCat [2], in the experiment on NIH3T3 [3], in the experiment with HACAT [6] and with NIH3T3 [5].
Regarding `CN1[C@@H]2CC[C@H]1CC(OC(=O)C1C=Nc3ccccc31)C2` (some centres not stated), the max response is 0.829% in the experiment with CRL-7250 [1], -5.26% in the experiment with HEK293, 2.07% in the experiment on HaCat [2] and 7.85% with KB-3-1. The call in the experiment with NIH3T3 [3] and in the experiment on NIH3T3 [5] was inactive.
Turning to `Oc1ccc2c3c1O[C@H]1[C@H](N(CCCl)CCCl)CC[C@@]4(O)[C@@H](C2)N(CC2CC2)CC[C@]314`, the max response with CRL-7250 [1] was -3.35%; in the experiment with HEK293, 0.595%; with HaCat [2], -4.26%. In addition, the compound was classed as inactive with KB-3-1 and in the experiment on NIH3T3 [3]. In the experiment on NIH3T3 [5], the outcome was “inactive [at 9.27 µM]”.
For the compound `C/C=C(\C)C(=O)O[C@H]1[C@H](OC(C)=O)[C@]2(CO)[C@H](O)[C@H](O)[C@]3(C)C(=CCC4[C@@]5(C)CC[C@H](O[C@@H]6O[C@H](C(=O)O)[C@@H](O)[C@H](O[C@@H]7OC[C@H](O)[C@H](O[C@@H]8OC[C@H](O)[C@H](O)[C@H]8O)[C@H]7O)[C@H]6O[C@@H]6O[C@H](CO)[C@@H](O)[C@H](O)[C@H]6O)C(C)(C)C5CC[C@]43C)[C@@H]2CC1(C)C` (some centres not stated), the max response with CRL-7250 [1] was 4.83%; with HaCat [2], 3.31%. The compound was classed as inactive with HEK293, in the experiment on KB-3-1 and with NIH3T3 [3]. Further, the outcome with HEK293T and with NIH3T3 [5] was “inactive [at 9.27 µM]” each time.
For the compound `C=C[C@H]1[C@H](O[C@@H]2O[C@H](CO)[C@@H](O)[C@H](O)[C@H]2O)OC=C2C(=O)OCC[C@H]21`, the max response with CRL-7250 [1] is -1.15%; in the experiment with HaCat [2] it was 1.24%. The compound was called inactive in the experiment with HEK293, in the experiment with KB-3-1, in the experiment on NIH3T3 [3], in the experiment with HEK293T and in the experiment with NIH3T3 [5].
As to `COC1CC(OC2CCC3(C=O)C(CCC4C3CCC3(C)C(C5=CC(=O)OC5)CCC43O)C2)OC(C)C1OC1OC(CO)C(O)C(O)C1O` (configuration not stated), the Potency in the experiment on CRL-7250 [1] is 96.8 nM (active); with HEK293, 193 nM (active); in the experiment with HaCat [2] it was 685 nM (active); in the experiment on KB-3-1, 343 nM (active). For the same compound, the outcome with NIH3T3 [3] was inactive. The outcome in the experiment on NIH3T3 [5] is “inactive [at 17.4 µM]”.
